The nature of test [1]: qHTS for Inhibitors of Plasmodium falciparum (DD2) proliferation (AID 504314).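 Also: parasite DNA measured by SYBR Green fluorescence after red cell lysis; plate controls were DMSO vehicle for no effect and artemisinin wells for full effect.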 In a few lines: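 Quantitative HTS growth inhibition: SYBR Green I binding to parasite DNA after 72 h drug exposure of infected erythrocytes (0.3% parasitemia, 2.5% hematocrit). Signals normalized per plate to inhibitor and vehicle wells.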
In general terms: Quantitative high-throughput screening tests each substance at several concentrations.

Test [2] can be described thus: qHTS for Inhibitors of Plasmodium falciparum (GB4) proliferation (AID 504315).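 Also: 0% = DMSO vehicle and -100% = 0.29 µM artemisinin control; nearly all actives have a fitted effect of over 50% in size.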 In a few lines: (§1)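 Erythrocytes infected with P. falciparum line (0.3% parasitemia, 2.5% hematocrit final) incubated with compounds 72 h at 37 °C, 5% CO2; SYBR Green lysis buffer added, fluorescence read next day. Normalized to 0.29 uM artemisinin and DMSO.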
The nature of test [3]: qHTS for Inhibitors of Plasmodium falciparum (7G8) proliferation (AID 504316).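 Also: series mostly up to about 6.7 µM; 0% = DMSO vehicle and -100% = 0.29 µM artemisinin full kill; nearly all actives have a fitted effect of over 65% in size.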 In a few lines: as §1
Test [4] in a line: qHTS for Inhibitors of Plasmodium falciparum (CP250) proliferation (AID 504320).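 Also: plate controls were DMSO vehicle for no effect and 0.29 µM artemisinin control for full effect.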 The method in brief: as §1
In test [5] the target is Atrial natriuretic peptide receptor 1 (Homo sapiens) (UniProt P16066). Kind of test: Natriuretic polypeptide receptor (hNpr1) antagonism - Pilot CMLD screen (AID 1347052; calls by dose curve;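 also: HEK293 cells with hNpr1 stimulated by hNppA peptide at 0.1 nM; cGMP level read as GloSensor luciferase luminescence after agonist stimulation; series mostly up to about 9.2 µM; % is scaled to controls: 0 for no effect and ±100 for the full control effect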).
Atrial natriuretic peptide receptor 1 (Homo sapiens), sequence (P16066 whole entry, looked up): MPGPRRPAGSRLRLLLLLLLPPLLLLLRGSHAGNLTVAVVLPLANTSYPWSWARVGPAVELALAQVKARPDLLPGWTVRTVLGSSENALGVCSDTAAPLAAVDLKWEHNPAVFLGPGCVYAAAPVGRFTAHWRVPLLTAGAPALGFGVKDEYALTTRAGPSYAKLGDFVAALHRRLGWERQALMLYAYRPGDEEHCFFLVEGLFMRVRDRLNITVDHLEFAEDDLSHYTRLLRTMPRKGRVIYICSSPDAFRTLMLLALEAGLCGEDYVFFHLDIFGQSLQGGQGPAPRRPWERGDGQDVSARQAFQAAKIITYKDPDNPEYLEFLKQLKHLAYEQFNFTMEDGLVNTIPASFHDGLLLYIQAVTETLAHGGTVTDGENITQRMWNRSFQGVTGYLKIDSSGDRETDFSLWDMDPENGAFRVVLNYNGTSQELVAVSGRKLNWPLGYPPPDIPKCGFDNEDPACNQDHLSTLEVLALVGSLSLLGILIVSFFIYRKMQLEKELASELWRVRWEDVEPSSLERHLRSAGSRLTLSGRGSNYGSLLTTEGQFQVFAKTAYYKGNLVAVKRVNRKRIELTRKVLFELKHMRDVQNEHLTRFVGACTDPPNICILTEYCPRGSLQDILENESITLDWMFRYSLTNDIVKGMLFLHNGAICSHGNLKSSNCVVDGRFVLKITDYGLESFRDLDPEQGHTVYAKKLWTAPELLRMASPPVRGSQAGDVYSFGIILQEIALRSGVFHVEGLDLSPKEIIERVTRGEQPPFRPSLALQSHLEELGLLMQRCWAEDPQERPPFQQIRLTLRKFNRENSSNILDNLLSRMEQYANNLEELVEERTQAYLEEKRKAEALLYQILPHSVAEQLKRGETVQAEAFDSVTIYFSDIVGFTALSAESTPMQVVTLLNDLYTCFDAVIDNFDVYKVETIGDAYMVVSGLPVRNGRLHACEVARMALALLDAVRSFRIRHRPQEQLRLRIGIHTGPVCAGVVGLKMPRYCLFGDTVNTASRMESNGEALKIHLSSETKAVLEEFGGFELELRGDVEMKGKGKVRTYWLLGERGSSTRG
The nature of test [6]: qHTS for Inhibitors of Plasmodium falciparum (HB3) proliferation (AID 504318).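 Also: 0% = DMSO vehicle and -100% = artemisinin control; nearly all actives have a fitted effect of over 60% in size.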 The method in brief:
as §1

Test [7] has as its target Cytochrome P450 3A4 (Homo sapiens) (UniProt P08684). Kind of test: qHTS Assay for Activators of Cytochrome P450 3A4 (AID 885). Also: nearly all actives have a fitted effect of over 65% in size. In a few lines: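 Steps: enzyme/substrate mix dispensed; compound added, 10 min RT; NADPH regeneration solution added, 60 min RT; luciferin detection buffer stops reaction; 20 min later luminescence measured.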
For test [8], the target named is Cytochrome P450 2D6 (Homo sapiens) (UniProt P10635). The test is described as follows: qHTS Assay for Inhibitors and Substrates of Cytochrome P450 2D6 (AID 891). Also: nearly all actives have a fitted effect of over 60% in size. Also: potency is read from the fitted curve at half-maximal effect. In a few lines:
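Human CYP2D6 (5 nM) with 30 uM Luciferin-ME EGE (at Km) in 100 mM KPO4, compound preincubated 10 min, then NADPH regeneration system for 60 min at room temperature. Luciferin read by luminescence; normalized to 1.43 uM quinidine.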

Test [9] addresses Cytochrome P450 2C19 (Homo sapiens) (UniProt P33261). Kind of test: qHTS Assay for Inhibitors and Substrates of Cytochrome P450 2C19 (AID 899). Also: nearly all actives have a fitted effect of over 60% in size. Also: potency is read from the fitted curve at half-maximal effect. As to activity, negative = inhibition: % is scaled to controls: 0 for no effect and ±100 for the full control effect. In a few lines:
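Luminescence readout of luciferin formed from 10uM Luciferin-H EGE (KM level) by 5 nM CYP2C19 in 50mM KPO4. 60 min NADPH-driven reaction at 37C after 10 min compound preincubation; data scaled to 57uM ketoconazole inhibition.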

Test [10] has as its target Cytochrome P450 2C9 (Homo sapiens) (UniProt P11712). Kind of test: qHTS Assay for Inhibitors and Substrates of Cytochrome P450 2C9 (AID 883). Also: nearly all actives have a fitted effect of over 60% in size. Also: potency is read from the fitted curve at half-maximal effect. As to activity change, negative = inhibition: % is scaled to controls: 0 for no effect and ±100 for the full control effect. In a few lines:
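Luminescent read-out of deoxyluciferin hydroxylation, normalized to 57uM sulphaphenazole (AC100). Reaction: 10nM enzyme, 100uM Luciferin-H (equal to KM), 25mM KPO4, 10 min compound preincubation, then 60 min with NADPH regeneration, both at 37C.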

Test [11] addresses Cytochrome P450 3A4 (Homo sapiens) (UniProt P08684). Kind of test: qHTS Assay for Inhibitors and Substrates of Cytochrome P450 3A4 (AID 884). Also: nearly all actives have a fitted effect of over 50% in size. Also: potency is read from the fitted curve at half-maximal effect. As to activity change, negative = inhibition: series mostly up to about 57 µM; % is scaled to controls: 0 for no effect and ±100 for the full control effect. In a few lines:
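20 nM human CYP3A4 with 25 uM Luciferin-PPXE (at KM) in 200 mM KPO4, preincubated 10 min with compound; NADPH regeneration started a 60 min RT reaction. Luciferin detected by luminescence, normalized to 57 uM ketoconazole as full inhibition.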

The nature of test [12]: qHTS Assay for Identification of Small Molecule Agonists for Hypoxia Response Element Signaling Pathway (AID 914; active = well fitted activation curve with a large enough effect in the signal ratio, with a control signal flat, not every such curve was filed as active; the % refers to the signal ratio; also: % of control where 0% means no effect). Conditions: ME-180 (cervical carcinoma) HRE-bla reporter, beta-lactamase ratio, CoCl2, 17 h; stronger effect = higher value. The method in brief:
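ME-180 cells carrying an HRE-driven beta-lactamase reporter were treated with compounds in a titration series plus an EC50 level of CoCl2 for 17 h at 37 degrees Celsius; CCF4 readout as the 460nm/530nm ratio gave AC50 values.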

Each structure is given as a SMILES string. A number with no mark means an inactive call. Records with an inconclusive call do not appear. Activity calls are given as the source filed them. Unless noted, calls follow the shape of the dose curve; as a rule, active = well fitted curve in the direction sought with a large enough effect; inconclusive = small, poorly fitted or top-dose-only effect, or another doubt; inactive = no such curve, though single readings can be large; an effect the other way counts as inactive or inconclusive.

Cytochrome P450 2D6 (Homo sapiens), sequence (P10635 whole entry, looked up): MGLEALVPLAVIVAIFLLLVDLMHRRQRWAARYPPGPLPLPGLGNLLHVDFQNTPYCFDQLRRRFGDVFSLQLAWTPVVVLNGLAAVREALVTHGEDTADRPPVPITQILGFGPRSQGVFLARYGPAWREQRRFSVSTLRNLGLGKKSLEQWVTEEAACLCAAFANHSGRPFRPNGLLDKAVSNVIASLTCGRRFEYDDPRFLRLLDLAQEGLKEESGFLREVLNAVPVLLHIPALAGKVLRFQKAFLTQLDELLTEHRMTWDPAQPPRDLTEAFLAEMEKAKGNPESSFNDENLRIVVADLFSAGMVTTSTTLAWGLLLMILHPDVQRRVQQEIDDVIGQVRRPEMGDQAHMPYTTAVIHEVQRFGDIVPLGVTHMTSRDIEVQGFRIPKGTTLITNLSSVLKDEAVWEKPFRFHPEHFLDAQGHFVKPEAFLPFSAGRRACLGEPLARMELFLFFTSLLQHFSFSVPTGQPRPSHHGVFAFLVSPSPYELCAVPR
Cytochrome P450 2C9 (Homo sapiens), sequence (P11712 whole entry, looked up): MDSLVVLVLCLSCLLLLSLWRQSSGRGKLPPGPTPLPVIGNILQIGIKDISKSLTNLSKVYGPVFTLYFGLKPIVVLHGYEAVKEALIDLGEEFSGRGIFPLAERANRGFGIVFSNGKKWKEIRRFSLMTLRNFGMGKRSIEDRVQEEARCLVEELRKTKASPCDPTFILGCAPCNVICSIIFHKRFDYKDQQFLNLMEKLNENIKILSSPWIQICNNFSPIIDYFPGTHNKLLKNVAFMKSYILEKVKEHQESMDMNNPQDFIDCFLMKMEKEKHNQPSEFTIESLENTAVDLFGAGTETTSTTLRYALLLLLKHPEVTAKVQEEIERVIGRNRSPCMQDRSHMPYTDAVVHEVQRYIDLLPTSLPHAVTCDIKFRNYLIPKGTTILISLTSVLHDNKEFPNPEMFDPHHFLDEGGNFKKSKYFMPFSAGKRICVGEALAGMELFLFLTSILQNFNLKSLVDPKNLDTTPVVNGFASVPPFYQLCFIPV
Cytochrome P450 3A4 (Homo sapiens), sequence (P08684 whole entry, looked up): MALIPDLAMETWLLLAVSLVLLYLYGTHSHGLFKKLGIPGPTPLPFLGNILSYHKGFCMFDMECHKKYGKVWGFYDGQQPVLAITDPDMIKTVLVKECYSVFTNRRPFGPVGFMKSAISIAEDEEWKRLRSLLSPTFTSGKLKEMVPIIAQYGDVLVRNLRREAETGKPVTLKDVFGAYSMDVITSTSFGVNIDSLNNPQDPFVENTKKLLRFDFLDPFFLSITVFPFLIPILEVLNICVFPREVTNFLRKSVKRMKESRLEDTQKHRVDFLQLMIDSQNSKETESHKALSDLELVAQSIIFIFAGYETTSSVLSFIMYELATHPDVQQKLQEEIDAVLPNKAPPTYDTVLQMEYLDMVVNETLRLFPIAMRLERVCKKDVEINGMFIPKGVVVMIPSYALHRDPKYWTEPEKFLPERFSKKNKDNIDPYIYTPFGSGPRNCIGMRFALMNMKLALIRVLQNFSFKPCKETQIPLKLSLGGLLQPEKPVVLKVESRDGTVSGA
Cytochrome P450 2C19 (Homo sapiens), sequence (P33261 whole entry, looked up): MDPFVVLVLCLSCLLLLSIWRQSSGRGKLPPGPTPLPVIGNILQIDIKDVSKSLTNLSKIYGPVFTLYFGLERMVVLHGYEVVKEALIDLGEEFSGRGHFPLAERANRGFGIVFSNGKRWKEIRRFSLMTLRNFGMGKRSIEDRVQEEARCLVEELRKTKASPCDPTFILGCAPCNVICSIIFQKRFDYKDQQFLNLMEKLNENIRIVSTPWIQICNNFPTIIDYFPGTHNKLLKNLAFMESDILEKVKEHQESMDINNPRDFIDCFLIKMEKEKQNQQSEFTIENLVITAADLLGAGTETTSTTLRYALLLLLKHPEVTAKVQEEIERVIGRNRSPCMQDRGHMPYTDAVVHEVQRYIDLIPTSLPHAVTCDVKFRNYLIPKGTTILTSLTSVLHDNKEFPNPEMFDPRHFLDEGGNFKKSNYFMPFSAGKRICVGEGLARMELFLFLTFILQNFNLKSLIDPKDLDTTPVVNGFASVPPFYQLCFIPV

Consider `CCCCC1=CC2=C(c3ccco3)C(=O)C(C)(OC(=O)c3ccc(OC)cc3)C(=O)C2=CN1Cc1ccco1` (centres undefined), for which the Potency result in test [1], in test [2], in test [3], in test [4] and in [5] was “inactive” in each case.

For `C=CCN1C(=O)[C@]2(OCCC=C[C@@H]2C)c2cc(OC)ccc21`, the Potency result in [1], in test [2], in test [3], in test [4] and in test [5] was “inactive” each time.

Regarding `CCCCOC(OCCCC)C(O)CSc1ccc2ccccc2c1` (centres undefined), the Potency result in [1], in test [2], in [3], in test [4] and in test [5] was “inactive” in each case.

For `CCN1C(=NCc2ccc(OC)cc2)NC(c2cccc(C(F)(F)F)c2)C(C(=O)OC)=C1C` (centres undefined), the Potency entry in test [1], in test [2], in test [3], in test [6], in test [4] and in [5] was “inactive” throughout.

As for `CCCCCCCC1=CC2=CC(=O)C(C)(OC(C)=O)C(=O)C2=CN1CCc1ccccc1` (centres undefined), the activity change, positive = activation in test [7] was -45.9% [at 11.4 µM]. Further, the Potency in test [8] was 3160 nM (active). Also, the activity, negative = inhibition in test [9] was 78.5% [at 11.4 µM]. Moreover, the Potency result in test [1], in test [2], in test [3], in [6], in test [4] and in test [5] was “inactive” each time.

Consider `Cn1c(-c2ccccc2)c(O)c(=O)c2ccccc21`, for which the activity change, negative = inhibition in [10] was -1.19% [at 11.4 µM]; in [11] it was -14.6% [at 11.4 µM]; in test [8], 4.63% [at 11.4 µM]. Moreover, the activity, negative = inhibition in test [9] was 50% [at 11.4 µM]. Also, the Potency result in test [1], in test [2], in [3], in [6], in test [4] and in test [5] was “inactive” each time.

Regarding `COC(=O)C(C(C)=O)C(=O)C(Cc1ccccc1)NC(=O)OCc1ccccc1` (centres undefined), the activity change, negative = inhibition in test [10] was 2.74% [at 11.4 µM]; in test [11] it was -19.6% [at 11.4 µM]; in test [8] it was -1.19% [at 11.4 µM]. Further, in test [9], the activity, negative = inhibition is -11.9% [at 11.4 µM]. In addition, the Potency entry in test [1], in test [2], in test [3], in [6], in test [4] and in [5] was “inactive” each time.

In the case of `COC(=O)N1[C@H]2CC[C@@]3(C)CC(=O)C[C@]1(C)C3c1ccccc12`, the Potency result in test [1], in test [2], in [3], in test [4] and in [5] was “inactive” each time.

For the molecule `COc1ccc2c(c1)CO[C@H]([C@H](O)CBr)[C@H]2C=Cc1ccccc1`, the Potency result in [1], in [2], in [3], in test [6], in test [4] and in test [5] was “inactive” in each case.

On to `C=C(C)C(=O)C=Cc1ccc(Br)cc1`, for which the Potency result in test [1], in test [2], in test [3], in [4] and in test [5] was “inactive” each time.

As for `COc1ccc(-c2nc(-c3ccccc3)oc2Nc2ccc3ccccc3c2)cc1`, the Potency entry in test [1], in test [2], in test [3], in [6], in [4] and in test [5] was “inactive” throughout.

As for `C=C(CO[C@@H]1C=C[C@@H](c2ccccc2)O[C@@H]1CO)c1ccccc1`, the Potency entry in test [1], in test [2], in test [3], in test [6], in test [4] and in test [5] was “inactive” each time.

With `CCCCC1=CC2=C(c3ccco3)C(=O)C(C)(OC(=O)c3ccc(OC)cc3)C(=O)C2=CN1C1CCCCC1` (centres undefined), the Potency result in test [1], in [2], in test [3], in [4] and in test [5] was “inactive” throughout.

Regarding `N#CCCN(CC#Cc1ccccc1)OCc1ccccc1`, the Potency in test [10] was 3160 nM (active); in [11], 199 nM (active); in [9] it was 316 nM (active). Besides, the activity change, positive = activation in test [7] was -80.9% [at 11.4 µM]. Moreover, the activity change, negative = inhibition in test [8] was -16.6% [at 11.4 µM]. In addition, the Potency entry in [1], in test [2], in test [3], in test [6], in test [4] and in test [5] was “inactive” each time.

`C[C@@H]1CC[C@H]2C(=O)O[C@H](CN=[N+]=[N-])CN2[C@@H]1c1ccc(Br)cc1`: the Potency in test [9] is 398 nM (active). Besides, the activation in test [12] is 9.69%. In addition, the Potency entry in test [1], in [2], in test [3], in test [6], in test [4] and in test [5] was “inactive” in each case.

Consider `C=CCNC(=O)[C@H]1C=C(OC)C(=O)C[C@H]2c3ccccc3C[C@]12C`, for which the Potency entry in [1], in test [2], in test [3], in test [4] and in test [5] was “inactive” in each case.

In the case of `C=C(CC(=O)OC)C[C@]1(CC(=O)OC)CC2(CC=C(C)C)C(=O)C(C(=O)c3ccccc3)=C(OC(=O)c3ccc(Br)cc3)C(CC=C(C)C)(C1)C2=O` (some centres undefined), the activity change, negative = inhibition in [10] was 7.13% [at 11.4 µM]; in test [8], -5% [at 11.4 µM]. In addition, the activity change, positive = activation in test [7] was -37.5% [at 11.4 µM]. The activity, negative = inhibition in test [9] is 79.8% [at 11.4 µM]. The Potency entry in [1], in test [2], in test [3], in test [6], in [4] and in test [5] was “inactive” throughout.

As to `CCCCCCC#C[C@@H]1C=C[C@H](OC(=O)OCC)[C@@H](COC(=O)OCC)O1`, the Potency result in test [1], in test [2], in [3], in [6], in test [4] and in test [5] was “inactive” in each case.

Consider `C[C@H]1CC[C@H]2C(=O)NC[C@H](O)CN2[C@H]1c1ccc(Br)cc1`, for which the Potency entry in [1], in [2], in test [3], in test [6], in [4] and in test [5] was “inactive” each time.

The values are drawn from PubChem BioAssay (NCATS).
